Measurements reported in PubChem BioAssay AID1259415 (National Center for Advancing Translational Sciences (NCATS), 2018).
Values joined by “and” are separate entries in the source; they are usually repeats but may differ in a detail not shown here. Identical values can stand only once. About 18,000 (4.4%) of roughly 410,000 compounds were called active. Roughly 7% stayed inconclusive and do not appear here. The sample holds actives, similar compounds and a random draw of the others, so the mix is not that of the screen. Cut-off read from the data, not from the text of the source: active = activity change below about -60%; inconclusive = no clear call, values can overlap the other calls; inactive = above about -39%. Some structures have more than one record in an assay (separate samples or runs), and their calls can disagree.

Test: qHTS Assay for inhibitors of the human cytomegalovirus (HCMV)
Settings: HFF cells, HCMV-luciferase reporter, 72 h; at 57.5 µM; stronger effect = lower value
Procedure, shortened: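 Steps: HFFs plated, 16 h 37C; compounds added; HCMV-luciferase added to MOI 1 PFU/cell; 72 h 37C; OneGlo reagent, 5 min room temperature; luminescence read, normalized to controls.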
% is set by controls: 0 for no effect and ±100 for the full control effect.

Row | SMILES | activity change, negative = inhibition
1 | O=c1c2ccccc2c(-c2ccccc2)nn1-c1ccccn1 | -24.2% (inactive)
2 | Cc1ccc(C)c2sc(NC(=O)c3ccc(S(=O)(=O)N4CCCC4)cc3)nc12 | 37.4% (inactive)
3 | Cc1cccc(OP(=O)(Nc2c(C)n(C)n(-c3ccccc3)c2=O)Oc2cccc(C)c2)c1 | -36.3% (inactive)
4 | O=C(CCc1c[nH]c2ccccc12)NCCOc1ccccc1 | -2.62% (inactive)
5 | CC(=O)c1ccc(N2CCN(S(=O)(=O)c3ccc4c(c3)CC(=O)N4C)CC2)cc1 | -36.7% (inactive)
6 | CCC1NC(=O)c2cccnc2-n2c1nc1ccc(C)cc1c2=O (stereo not given) | -2.47% (inactive)
7 | O=c1c2ccccc2nc(-c2ccccc2)n1-c1ccccn1 | -62.3% (active)
8 | CCCCCOC(=O)C1=C(C)Nc2nnnn2C1c1ccc(OC)c(OC)c1OC (stereo not given) | 13.7% (inactive)
9 | O=C(NCc1nnnn1-c1ccc(Cl)cc1)c1ccc([N+](=O)[O-])o1 | -63.2% (active)
10 | COC(=O)CC(=O)N1CCN(c2ccc(Cl)c(Cl)c2)CC1 | -31.5% (inactive)
11 | CC(C)(C)C(=O)CCN1C(=O)C2(OCCO2)c2ccccc21 | 1.52% (inactive)
12 | C[C@]12CC[C@H](O)C[C@H]1CC[C@@H]1C2CC[C@]2(C)[C@@H](C3=CC(=O)OC3)[C@@H](O)C[C@]12O (stereo not given in full) | -99.6% (active)
13 | O=c1c2ccccc2[nH]c(=S)n1-c1cccc(Cl)c1 | -21.9% (inactive)
14 | CCOC(=O)c1c(NC(=O)/C(C#N)=C/c2ccccc2)sc2c1CCC2 | 2.23% (inactive)
15 | COc1ccc(CNC(=O)c2c[nH]c3c(OC)cc(OC)cc3c2=O)cc1 | -39% (inactive)
16 | CC(=O)[C@@]12O[C@@H]1C[C@H]1[C@@H]3CC[C@H]4C[C@@H](O)CC[C@]4(C)[C@H]3CC[C@@]12C | -16% (inactive)
17 | COc1ccc(C2Sc3ccccc3NC3=C2C(=O)c2ccccc23)c(OC)c1OC (stereo not given) | -74.4% (active)
18 | Cc1cc(NC(=O)CC(C)C)cc(-c2nc3ncccc3o2)c1O | 5.83% (inactive)
19 | COc1cc(OC)cc(-c2nc3nc(C)c(CCC(=O)Nc4ccc(C)cc4)c(C)n3n2)c1 | 22.9% (inactive)
20 | COc1cc(-c2cc3n(C)c(C)c(CCC(=O)Nc4ccc(F)cc4)c(=O)n3n2)cc(OC)c1OC | -22.9% (inactive)
21 | O=C(CCS(=O)(=O)c1cc(Br)cc2c1N(C(=O)C1CC1)CC2)Nc1ccc(C(F)(F)F)cc1 | 1.29% (inactive)
22 | CCCCCn1c(=O)[nH]c2cc(C(=O)NCCCN3CCCCC3C)ccc2c1=O (stereo not given) | -19.8% (inactive)
23 | COc1ccc(-c2noc(CCCC(=O)NC3CCCC3)n2)cc1OC | -17% (inactive)

Row | SMILES | activity change, negative = inhibition
24 | Cc1cccc2cc3c(N)c(C(=O)N4CCCc5ccccc54)sc3nc12 | -66.1% (active)
25 | Cc1ccc(Cl)cc1N1CCN(C(=O)c2cn(C)c3ccc(S(=O)(=O)N(C)C4CCCCC4)cc3c2=O)CC1 | 19.9% (inactive)
26 | Cc1cccc(OP(=O)(Oc2cccc(C)c2)OC(c2ccccc2)C(F)(F)F)c1 (stereo not given) | 19.6% (inactive)
27 | COc1cc(OC)cc(C(=O)Nc2c(C(=O)Nc3ccc(F)cc3)oc3ccccc23)c1 | -7.35% (inactive)
28 | CN(c1cccc(NC(=O)c2ccc(CN3CCc4ccccc4C3)cc2)c1)S(C)(=O)=O | -74.1% (active)
29 | CCC(=O)N1CCc2cc(Br)cc(S(=O)(=O)NCc3ccc(Cl)cc3)c21 | -9.15% (inactive)
30 | Cc1cccc(-c2nc(SCc3ccc(Br)cc3)n3[nH]c(=O)cc3n2)c1 | -0.292% (inactive)
31 | Cc1c(CN2CCC(CO)(CCOc3ccccc3)CC2)[nH]c2ccc(Cl)cc12 | -92.5% (active)
32 | CCOC(=O)Cc1csc(NC(=O)CN(C)S(=O)(=O)c2ccc3c(c2)CCC(=O)N3)n1 | 14.5% (inactive)
33 | CN1CCC[C@@H]1CCO[C@](C)(c1ccccc1)c1ccc(Cl)cc1 | -62.4% (active)
34 | O=C(NCc1ccccc1)C1=C[C@H](C2CC2)C[C@H](OCc2ccc(CO)cc2)O1 | 7.43% (inactive)
35 | O=C(Cn1c[n+](CC(=O)c2ccc([N+](=O)[O-])cc2)cn1)c1ccc([N+](=O)[O-])cc1 | -34.4% (inactive) and -92.6% (active)
36 | CCOc1ccccc1NC(=O)Cn1c(=O)n(Cc2ccco2)c(=O)c2sc3ccccc3c21 | 30.3% (inactive)
37 | CC1=C(C(=O)OCc2ccc(C)cc2)C(c2c(Cl)cccc2Cl)CC(=O)N1 (stereo not given) | -18.7% (inactive)
38 | CSc1ccc(CCNC(=O)C2CCN(c3nnc(-n4cccc4)s3)CC2)cc1 | -19.1% (inactive)
39 | COc1cccc2cc(C(=O)NCc3ccc(C)cc3)c(=N)oc12 | -3.52% (inactive)
40 | N#C/C(=C/c1ccc(N2CCCCC2)o1)C(=O)NCCc1c[nH]c2ccccc12 | -60.4% (active)
41 | COc1ccc(C(=O)OCC(=O)NCC2CCCO2)cc1[N+](=O)[O-] (stereo not given) | 15.2% (inactive)
42 | Cc1ccc2oc(=O)c3cnn(CC(=O)NCc4ccccc4Cl)c3c2c1 | -4.14% (inactive)
43 | CNc1cncc(-c2cccc(C(=O)N3CCOCC3)c2)n1 | 16.3% (inactive)
44 | COC(=O)c1cc(NC(=O)c2nn(C)c(=O)c3ccccc23)cc(C(=O)OC)c1 | -10.5% (inactive)
45 | Cc1cccc(-c2nnc(SCC(=O)N3CCCc4ccccc43)o2)c1 | -13.3% (inactive)
